High-throughput results deposited in PubChem by National Center for Advancing Translational Sciences (NCATS).
This is a sample that favours compounds with a hit; in the whole collection about 2.4% have one here.
Rango release inh: prevents RanGTP from dissociating the Rango-importin beta complex; O95149+P62826; Biochemical FRET Rango-importin beta, RanGTP-induced dissociation; Potency, µM (titrated, usually from 46.1 µM); 340,000 compounds, 0.071% hits; AID 540253; calls by dose curve; further: nearly all actives have a fitted effect of over 45% in size
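Quantitative HTS using a FRET biosensor: 0.1 uM Rango, 0.25 uM importin beta, 0.6 uM Ran, 2 mM GTP, 0.2 uM RCC1 final, PBS with DTT, Tween-20 and BSA. Post-read taken 45 min after Ran addition.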
ELG1 DNA repair: ELG1-dependent DNA repair inhibition; 330,000 compounds, 2.3% hits; HEK293T ELG1-luciferase reporter, luminescence, 16 h; DNA damage induced by 5-fluorouridine; Potency, µM (titrated, usually from 46.1 µM), actives largely listed as inhibitors; further: nearly all actives have a fitted effect of over 55% in size
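Step one: seed 2,000 cells per well. Step two: pin-transfer compound or DMSO alongside 5-fluorouridine. Step three: incubate 16 hr, 37 °C, 5% CO2. Step four: add ONE-Glo, wait 30 min, read luminescence.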
PKM2 act: activators of human pyruvate kinase M2; P14618; purified PKM2, Kinase-Glo ATP luminescence, activation; response scale: 0% is enzyme alone, no compound; Potency, µM (doses to about 57.5 µM), hits mostly activators; 260,000 compounds, 0.34% hits; AID 1631; further: nearly all actives have a fitted effect of over 55% in size
Target sequence (P14618 whole entry, looked up): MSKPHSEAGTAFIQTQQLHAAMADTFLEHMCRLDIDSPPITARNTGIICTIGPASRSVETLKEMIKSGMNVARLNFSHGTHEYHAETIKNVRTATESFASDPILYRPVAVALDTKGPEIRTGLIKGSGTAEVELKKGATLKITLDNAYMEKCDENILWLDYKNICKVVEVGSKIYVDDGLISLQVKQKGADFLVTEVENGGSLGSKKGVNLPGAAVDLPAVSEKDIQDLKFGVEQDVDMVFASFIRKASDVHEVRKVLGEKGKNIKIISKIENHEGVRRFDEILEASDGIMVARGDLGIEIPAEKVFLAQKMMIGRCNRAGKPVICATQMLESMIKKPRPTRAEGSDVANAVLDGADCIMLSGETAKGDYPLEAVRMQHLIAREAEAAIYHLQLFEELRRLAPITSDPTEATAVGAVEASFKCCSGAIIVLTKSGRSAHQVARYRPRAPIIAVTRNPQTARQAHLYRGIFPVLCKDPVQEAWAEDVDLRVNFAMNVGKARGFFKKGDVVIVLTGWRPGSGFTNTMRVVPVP
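ATP formation by purified human PK-M2, quantified via coupled luciferase luminescence after 1 h at room temperature with 0.1 mM ADP and 0.5 mM PEP final.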
Rango-impB inh: Rango-importin beta binding inhibition. Rango CFP/YFP FRET sensor + importin beta, 45 min. Q14974. 340,000 compounds, 0.031% hits. Potency, µM (top dose mostly 92.2 µM); calls by dose curve; further: nearly all actives have a fitted effect of over 15% in size
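FRET biosensor Rango (snurportin 1 IBB between N-terminal EYFP and C-terminal Cerulean), 50 nM in PBS/1 mM DTT/0.02% Tween-20/0.1% BSA, preincubated 5 min RT with compound; 0.125 microM importin beta added, 45 min RT, CFP/YFP FRET ratio read.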
Tb PFK inh: T. brucei PFK enzyme inhibition; O15648; T. brucei PFK, ADP-Glo luminescence; Potency, µM (series often up to 57.5 µM), most hits filed as inhibitors; 330,000 compounds, 0.17% hits; AID 485367; further: nearly all actives have a fitted effect of over 60% in size
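1.25 nM PFK with 0.5 mM F6P and 0.1 mM ATP in 0.1 M TEA pH 8.0, 5 mM MgCl2, incubated 45 min at room temperature; ADP measured by ADP-Glo luminescence; compounds titrated up to 57 uM.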
Tb PGK inh: T. brucei PGK inhibition; Potency, µM (series often up to 57.5 µM), hits mostly inhibitors; P07378; PGK/GAPDH coupled, Kinase-Glo luminescence, 60 min; 380,000 compounds, 0.043% hits; further: nearly all actives have a fitted effect of over 60% in size
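Recombinant glycosomal PGK reaction used 1,3-bisphosphoglycerate generated in-well by GAPDH (100nM final) in 100mM TEA pH 7.6, 5mM MgCl2, 0.01% Tween-20. After 60 minutes at room temperature, ATP was read by Kinase-Glo Plus luminescence end-point.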
HeLa tox: counter-screen for pyruvate kinase M2 activators: HeLa cytotoxicity. 230 tested, under 10 active. activity change, negative = cytotoxicity, % at 57.5 µM. shares compounds with PKM2 act. HeLa viability, CellTiter-Glo ATP luminescence, 24 h
Each line names hits and unclear results; the compound was inactive in the other large screens (follow-up assays come after a bar, where shown). Unless noted, the call rests on the fitted dose curve; in most records, active means well fitted curve in the direction sought with a large enough effect; inconclusive means small, poorly fitted or top-dose-only effect, or another doubt; inactive means no such curve, though single readings can be large; an effect the other way counts as inactive or inconclusive.

NS(=O)(=O)c1cccc(NC(=O)CSc2nnc(NC3CC3)s2)c1	none (no result: Rango release inh, ELG1 DNA repair, PKM2 act, Rango-impB inh, Tb PFK inh)
Cc1cc(C)n(-c2cc(N3CCN(S(=O)(=O)c4ccc(C)c(C)c4)CC3)ccc2[N+](=O)[O-])n1	ELG1 DNA repair inconclusive
O=S(=O)(c1c(F)cccc1F)N1CCN(S(=O)(=O)c2c(F)cccc2F)CC1	none (no result: Rango release inh, ELG1 DNA repair, PKM2 act, Rango-impB inh, Tb PFK inh, Tb PGK inh) | HeLa tox inactive
CCc1noc(C)c1C(=O)NCCN1C(=O)S/C(=C\c2ccc(OC)cc2)C1=O	none (no result: PKM2 act)
Cc1ccc(CCC(=O)Nc2nccs2)o1	PKM2 act 20µM | HeLa tox inactive
Cc1sc2nc(CC(=O)N3CCCC3)[nH]c(=O)c2c1C	none
Cc1ccccc1CN1CCN(C(=O)c2cc(-c3ccncc3)nc3ccccc23)CC1	none
CC(Sc1ncc(C#N)c(N)n1)C(=O)Nc1ccccc1 (stereo not drawn)	PKM2 act 4.5µM | HeLa tox inactive
Cc1cc2c(s1)c1cnn(Cc3cccc(F)c3F)c(=O)c1n2C	none (no result: Rango release inh, ELG1 DNA repair, PKM2 act, Rango-impB inh, Tb PFK inh, Tb PGK inh) | HeLa tox inactive
O=S(=O)(c1cccs1)N1CCCCC1	none (no result: Rango release inh, ELG1 DNA repair, PKM2 act, Rango-impB inh, Tb PFK inh)
Cc1nc(N2CCOCC2)c2nc(-c3ccccc3)n(CCN3CCOCC3)c2n1	none (no result: Rango release inh, ELG1 DNA repair, Rango-impB inh, Tb PFK inh, Tb PGK inh)
C[C@@H]1CN(S(=O)(=O)c2c(F)cccc2F)CCN1S(=O)(=O)c1ccc2c(c1)OCCO2	none (no result: PKM2 act) | HeLa tox inconclusive
O=S(=O)(NC1CCN(S(=O)(=O)c2ccc3c(c2)OCCO3)C1)c1c(F)cccc1F (stereo not drawn)	ELG1 DNA repair inconclusive (no result: PKM2 act) | HeLa tox inactive
O=C(CSc1ccc2ccccc2c1)NCCc1ccc(O)c(O)c1	PKM2 act 2.8µM | HeLa tox inactive
COc1ccc(CC(=O)NC(C)c2nnc(SCC(=O)Nc3cc(C)ccc3OC)n2C)cc1 (stereo not drawn)	none
Cc1cc2c(s1)c1cnn(Cc3ccc(C(F)(F)F)cc3F)c(=O)c1n2C	none (no result: Rango release inh, ELG1 DNA repair, PKM2 act, Rango-impB inh, Tb PFK inh, Tb PGK inh) | HeLa tox inactive
COc1cc(NC(=O)CSc2nnc3c(n2)[nH]c2ccc(S(=O)(=O)NC(C)C)cc23)cc(OC)c1OC	ELG1 DNA repair inconclusive, PKM2 act 0.79µM | HeLa tox inactive
O=C(O)c1ccccc1N=Cc1c(O)n(-c2nccs2)c(=O)c2ccccc12	Rango release inh inconclusive, ELG1 DNA repair inconclusive, Rango-impB inh inconclusive, Tb PFK inh inconclusive
CCNc1nc(NCC)nc(Oc2ccc(N)cc2)n1	PKM2 act 2.5µM, Rango-impB inh inconclusive | HeLa tox inactive
NC(=O)c1ccc(NC(=O)CSc2nncn2-c2ccccc2)cc1	ELG1 DNA repair inconclusive
CCOc1cc(N2CCOCC2)c(OCC)cc1NC(=O)c1cc(C)cc(C)c1	ELG1 DNA repair inconclusive
Nc1c(C(=O)Nc2ccccc2)c2nc3ccccc3nc2n1-c1ccc(O)cc1	Rango release inh inconclusive, ELG1 DNA repair inconclusive, Rango-impB inh inconclusive
O=C(CCCn1c(=S)[nH]c2cc3c(cc2c1=O)OCO3)NC1CC1	PKM2 act 2.8µM | HeLa tox inactive
O=C(CN1CCN(c2ccccn2)CC1)Nc1nc2ccccc2s1	none
COc1cc(NC(=O)C2=C(N3CCOCC3)/C(=C\c3ccc(N(C)C)cc3)CCC2)cc(OC)c1OC	Rango release inh inconclusive, ELG1 DNA repair inconclusive, Rango-impB inh inconclusive
CCOC(=O)C1=C(CC)Nc2ccccc2N=C1NC(=O)c1ccc(C)c(S(=O)(=O)N2CCOCC2)c1	ELG1 DNA repair inconclusive (no result: PKM2 act)
CCn1c2cc(C)sc2c2cnn(Cc3ccccc3F)c(=O)c21	none (no result: Rango release inh, ELG1 DNA repair, PKM2 act, Rango-impB inh, Tb PFK inh, Tb PGK inh) | HeLa tox inactive
Cc1cc2c(s1)c1c(C)nn(Cc3ccccc3F)c(=O)c1n2C	none (no result: Rango release inh, ELG1 DNA repair, PKM2 act, Rango-impB inh, Tb PGK inh) | HeLa tox inactive
Cc1cc2c(s1)c1cnn(Cc3ccc(C)c(F)c3F)c(=O)c1n2C	none (no result: Rango release inh, ELG1 DNA repair, PKM2 act, Rango-impB inh, Tb PFK inh, Tb PGK inh) | HeLa tox inactive
CCNC(=O)COC(=O)C1C(C(=O)OCC)=C(C)NC(C)=C1C(=O)OCC	Rango-impB inh inconclusive
COc1cccc(NC(=O)CSc2nnc3cc(C)nc(N)n23)c1	PKM2 act 1.8µM | HeLa tox inactive
Cc1cc(SCC(=O)OCC(=O)N(CCC#N)c2ccccc2)nc2ccccc12	none (no result: PKM2 act)
O=S(=O)(c1cccs1)N1CCN(S(=O)(=O)c2cccs2)CC1	PKM2 act 0.4µM | HeLa tox inactive
O=c1c2ccccc2sn1-c1ccc(S(=O)(=O)N2CCCC2)cc1	PKM2 act 1.4µM, Tb PFK inh inconclusive | HeLa tox inactive
Cc1cc2[nH]c3c(=O)n(Cc4ccccc4F)ncc3c2s1	none (no result: Rango release inh, ELG1 DNA repair, PKM2 act, Rango-impB inh, Tb PFK inh, Tb PGK inh) | HeLa tox inactive
CCNS(=O)(=O)c1ccc(NC(=O)c2ccc(Cn3cc(Br)cn3)o2)cc1	ELG1 DNA repair inconclusive, PKM2 act 5µM | HeLa tox inactive
CCc1nnc(NC(=O)CSc2nnc(-c3ccc(NS(=O)(=O)c4ccccc4)cc3)o2)s1	PKM2 act 0.79µM, Rango-impB inh inconclusive | HeLa tox inactive
Cc1ccc(NS(=O)(=O)c2ccc3oc(=O)ccc3c2)cc1Cl	PKM2 act 1µM | HeLa tox inactive
Cc1ccc(S(=O)(=O)N2CCN(c3ccc([N+](=O)[O-])c(Sc4nncn4C)c3)CC2)cc1	PKM2 act 0.2µM | HeLa tox inactive
CC(=O)c1sc2nc(C)cc(C)c2c1N	Rango release inh inconclusive, Rango-impB inh inconclusive
Cn1cccc1-c1cc2n(n1)CCC(=O)N2CCCC(=O)NCc1ccc(F)cc1	none (no result: Rango release inh, ELG1 DNA repair, PKM2 act, Rango-impB inh, Tb PFK inh)
